# Assay results taken from PubChem BioAssay AID651800 (The Scripps Research Institute Molecular Screening Center, 2012).
# Out of some 360,000 compounds screened, about 1,300 (0.36%) were called active. The full list was thinned out, with actives kept by preference. Unmarked numbers belong to inactive results. Rule as the data show it: active = inhibition above about 19%; inactive = the rest.
# System: T-cell receptor (TCR)
# Experiment: small molecules blocking TCR binding to CD3 – biochemical, fluorescence, TAMRA-labeled TCR probe, primary screen (AID 651800);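 also: recombinant mutant TCR 2C K166C tagged with TAMRA read by polarization; 0% = receptor in buffer alone and 100% = receptor with positive control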
# Details: at 9.4 µM, hits give high values
row,SMILES,inhibition
1,COc1ccccc1N(CC(=O)Nc1c(C)n(C)n(-c2ccccc2)c1=O)S(=O)(=O)c1ccccc1,3.09%
2,Oc1ccc(N=Cc2sc3ccccc3c2Cl)cc1,89.3% (active)
3,CC(C)[C@H]1COCCS(=O)(=O)N1Cc1ccccc1-c1cccc2c1sc1ccccc12,-8.35%
4,COc1ccc(NC(=O)N(C)C[C@@H]2OCCCC[C@@H](C)Oc3ccc(NC(=O)NC4CCCCC4)cc3C(=O)N([C@H](C)CO)C[C@@H]2C)cc1,4.84%
5,CCOc1ccc(-n2c(SCC(=O)Nc3cc(C(=O)O)ccc3Cl)nc3ccccc3c2=O)cc1,-2.21%
6,Cc1c(Cl)cccc1NC(=O)CCC(=O)N/N=C/c1ccco1,1.69%
7,COCCOC(=O)c1sc(=S)n(CCOC)c1N,38.1% (active)
8,CCOC(=O)/C=C/c1ccccc1O,0.35%
9,COc1ccc(/C=C/c2c(-c3cccc(C)c3)oc3ccc(-c4ccc5c(c4)OCO5)cc23)cc1,-3.78%
10,CCOc1ccc(N/C(N)=N/c2nc(C)c(C)c(=O)[nH]2)cc1,4.59%
11,COC(=O)[C@]12C[C@H](CC(=O)N3CCN(C(=O)C4CC4)CC3)C(=O)N(Cc3ccc4c(c3)OCO4)C1=C[C@H](C(C)(C)C)O[C@@H]2C,3.03%
12,COC(=O)C1=C(C)N(Cc2ccccc2C(F)(F)F)C(=NCc2ccc(C(F)(F)F)cc2)NC1c1ccc(F)cc1 (stereo not drawn),10.2%
13,NC(=O)c1ncn([C@@H]2O[C@H](C(=O)O)[C@@H](O)[C@H]2O)n1,6.54%
14,O=C(Cn1cnc2ccccc21)N/N=C/c1ccco1,3.99%
15,COc1ccccc1C(=O)NNC(=O)c1ccc(NC(=O)c2ccccc2)cc1,37.3% (active)
16,CN[C@H]1C[C@H]2c3[nH]c4c(-c5ccccc5)cccc4c3CCN2C(=O)[C@H]1[C@H](C)O,2.21%
17,COC(=O)Cc1nnn2c1[C@H](C)[C@@H](OC)c1cc(Br)ccc1-2,-3.71%
18,Nc1nc2c(ncn2[C@@H]2O[C@H](C(=O)N[C@H](Cc3ccccc3)C(=O)NCC3CCCCC3)[C@@H](O)[C@H]2O)c(=O)[nH]1,-5.72%
19,CCOc1ccccc1C(=O)N1CCC[C@@H]1C(=O)N1CCC[C@H]1C(=O)NCc1ccccc1,-2.28%
20,CCc1ccc(C2=CC(=O)CC(C)(C)C2=O)cc1,-0.75%
21,COC(=O)c1cc2c(c3c4ccccc4n(S(=O)(=O)c4cccc(C)c4)c13)C(=O)N(Cc1ccccc1)C2,-0.99%
22,Cc1c(CCC(=O)O)c(=O)oc2c(C)c(OCc3ccccc3Cl)ccc12,-7.63%
23,COc1ccc(/C(=N\O)c2nccc3cc(OC)c(OC)cc23)cc1OC,37.5% (active)
24,COc1cccc(CNC(=O)[C@H]2CCCN2C(=O)[C@H]2CCCN2C(=O)c2ccc(F)cc2)c1,5.75%
25,Cc1cccc(NS(=O)(=O)c2cccc(C(=O)NNC(=O)c3ccccc3O)c2)c1,16.2%
26,CC(C)(C)C(=O)Nc1ccc(C(=O)N/N=C/c2ccccc2OC(=O)c2ccc(Cl)cc2Cl)cc1,33.2% (active)

row,SMILES,inhibition
1,CCCCCCc1cc2cc(-c3nnc(-c4cccc(OC)c4)o3)c(=O)oc2cc1O,-0.99%
2,Cn1c(=O)c(C(=O)Nc2ncccn2)c(O)c2ccccc21,3.65%
3,CC(C)[C@@H](C)/C=C/[C@@H](C)[C@H]1CC[C@@H]2[C@]1(C)CCC1[C@]23C=C[C@]2(C[C@@H](O)CC[C@]12C)N(c1ccc([N+](=O)[O-])cn1)O3 (stereo partly drawn),0.39%
4,Cc1ccc(C(=O)NCC(=O)O)cc1S(=O)(=O)N1CCCCC1,21.8% (active)
5,C[C@H]1[C@H](c2ccccc2)Oc2cc(Br)ccc2S(=O)(=O)N1Cc1cccc(F)c1,2.14%
6,Cc1ccc(C(=O)N/C(=C\c2cccs2)C(=O)NCCc2ccccn2)cc1C,2.48%
7,CCN(C(=O)Nc1cccc2ccccc12)c1ccccc1,66.9% (active)
8,COCc1cc(N2CCN(C(=O)OC(C)(C)C)C[C@@H]2C)ccc1N1CCN(Cc2ccccc2)[C@H](C)C1,-5.69%
9,C(=N/N1CCN(c2ccccc2)CC1)/c1cccs1,4.89%
10,COCCCNC(=O)C[C@H]1C[C@@]2(C(=O)OC)C(=C[C@H](C(C)(C)C)O[C@@H]2C)N(Cc2ccc3c(c2)OCO3)C1=O,3.16%
11,OC(c1ccccc1)(c1ccccc1)C1CCN(CCCOc2ccc(-c3ccsc3)cc2)CC1,2.16%
12,CC(NC(=S)Nc1ccc(S(N)(=O)=O)cc1)c1ccc2c(c1)OCO2 (stereo not drawn),-3.8%
13,N#Cc1ccc(-c2nc3cc(C#N)c(C#N)cc3nc2-c2ccccc2)cc1C#N,10.9%
14,COc1ccccc1N(CC(=O)N1CCCCC1)S(=O)(=O)c1ccccc1,3.6%
15,O=C(Nc1ccccc1)c1cc2ccccc2[nH]1,-3.23%
16,CCN1C(=O)N[C@@H]2C[C@H](C(=O)N3CCCC3)[C@H](C)[C@H](c3ccccc3)C[C@@H]21,2.71%
17,Oc1ccc(/C=N/N(Cc2ccccc2)c2ccccc2)cc1,7.05%
18,COc1cc(C(=O)NCC2(c3ccccc3)CCCC2)ccc1OC(C)C,35.4% (active)
19,COc1ccccc1C(CNC(=O)c1ccc(C)c(S(=O)(=O)N2CCCCC2)c1)N(C)C (stereo not drawn),-9.01%
20,CCOC(=O)C(C)n1nc(-c2ccccc2)c2ccccc2c1=O (stereo not drawn),1.19%
21,COC(=O)c1ccc(-c2c(-c3ccccc3)ncc3cc(OC)c(OC)cc23)cc1,-0.95%
22,COc1cccc(CC(=O)N2CCN(C(=O)C(=O)c3cccc(C(F)(F)F)c3)CC2)c1,0.68%
23,COc1ccc(C(=O)NC(=S)NNC(=O)CCc2ccccc2)cc1,101% (active)
24,CN(C)C(=O)N1CCN(C(=O)[C@@H](Cc2ccccc2)NC(=O)[C@H]2O[C@@H](n3ccc(N)nc3=O)[C@H](O)[C@@H]2O)CC1,-1.88%
25,O=[N+]([O-])c1cc(Cl)cc(/C=N/NC(=S)Nc2cc(S(=O)(=O)N3CCOCC3)ccc2Cl)c1O,41.3% (active)
26,O=C(N/N=C/c1ccco1)c1ccc(C(=O)N/N=C/c2ccco2)o1,21.8% (active)

row,SMILES,inhibition
1,CC(C)CNc1cccc2c1S(=O)(=O)N[C@H](C)CO2,0.56%
2,C=CC1=C(C(=O)O)N2C(=O)[C@@H](NC(=O)/C(=N/OCC(=O)O)c3csc(N)n3)[C@H]2SC1,25.6% (active)
3,CN1CCCCC(NC(=O)C(C)(C)C)C1=O (stereo not drawn),-0.73%
4,COc1ccccc1C(=O)Nn1cnnc1,-2.57%
5,O=S1(=O)c2c(cccc2N2CCCC2)O[C@H](COCc2ccccc2)CN1C1CC1,19.3% (active)
6,CCC(=O)NC(=S)Nc1ccc(NC(=O)c2ccco2)c(Cl)c1,27.1% (active)
7,C=CCN1C(=O)N(Cc2ccccc2)c2ccccc2S1(=O)=O,-2.76%
8,Clc1cccc2c1C1CC2CCN1Cc1ccccc1 (stereo not drawn),-2.68%
9,O=C(CCNC(=O)c1ccccc1)NN=Cc1ccc(Br)o1,21.9% (active)
10,COc1ccc(Cc2nnc(SCC(=O)c3cccc([N+](=O)[O-])c3)n2C)cc1,3.33%
11,COc1cccc(CNC(=O)[C@H]2CCCN2C(=O)[C@H]2CCCN2C(=O)C2CCCCC2)c1,-0.26%
12,CNS(=O)(=O)c1ccc2c(c1)[nH]c(=S)n2C,45.4% (active)
13,O=C(NN=Cc1ccco1)C(=O)Nc1ccc(Cl)c([N+](=O)[O-])c1,3.53%
14,COc1ccc(C2=CN(Cc3ccccc3)C(c3ccc(OC)cc3)CC2=O)cc1 (stereo not drawn),-0.11%
15,COc1ccccc1Cc1c(-c2ccc(F)cc2)nc2ccc(C)cn12,-1.71%
16,Cc1[nH]nc2c1C(c1ccc(Br)cc1)NC2=O (stereo not drawn),-1.49%
17,CN1C(=O)CN2CCc3ccccc3C2c2cc(Cl)ccc21 (stereo not drawn),-2.81%
18,Cc1ccc(-c2nn(-c3ccccc3)cc2/C=C/C(=O)Nc2cccc(S(N)(=O)=O)c2)cc1,83.6% (active)
19,COC(=O)C1=C(C)N(Cc2cccc(C(F)(F)F)c2)C(=NCc2ccccc2)NC1c1ccccc1C(F)(F)F (stereo not drawn),2.13%
20,COc1ccccc1CCC(=O)NNC(=O)c1ccncc1,1.16%
21,CC1CCCN(c2cccc3c2S(=O)(=O)N(Cc2ccc(F)cc2)[C@@H](C)[C@H](c2ccccc2)O3)C1 (stereo partly drawn),-3.78%
22,Cc1ccc(C(=O)NNC(=O)c2ccncc2)cc1S(=O)(=O)N1CCCCC1,-4.33%
23,Nc1ncnc2c1ncn2[C@@H]1O[C@H](C(=O)N[C@@H](CCc2ccccc2)C(=O)N2CCCN(Cc3cccs3)CC2)[C@@H](O)[C@H]1O,3.68%
24,Cc1cc(C(=O)CCC(=O)NNC(=O)c2ccccc2O)c(C)s1,25.6% (active)
25,O=C(Nc1c(Cl)c(C2CC2)nn1-c1ccccc1)C(Cl)(Cl)Cl,4.25%
26,C[C@@H]1CN([C@H](C)CO)C(=O)CCCn2cc(nn2)CO[C@H]1CN(C)C(=O)Nc1ccc(N2CCCCC2)cc1,-4.6%
